ST2 inh – IL1RL1 inhibition | Q01638 | AlphaLISA ST2-Fc/biotin-IL-33 interaction, 1 h | inhibition, % for hits at 17 µM | 2.3% of 78,000 active | AID 1259354; in the data active = inhibition above about 30%
Target sequence (Q01638 whole entry, looked up): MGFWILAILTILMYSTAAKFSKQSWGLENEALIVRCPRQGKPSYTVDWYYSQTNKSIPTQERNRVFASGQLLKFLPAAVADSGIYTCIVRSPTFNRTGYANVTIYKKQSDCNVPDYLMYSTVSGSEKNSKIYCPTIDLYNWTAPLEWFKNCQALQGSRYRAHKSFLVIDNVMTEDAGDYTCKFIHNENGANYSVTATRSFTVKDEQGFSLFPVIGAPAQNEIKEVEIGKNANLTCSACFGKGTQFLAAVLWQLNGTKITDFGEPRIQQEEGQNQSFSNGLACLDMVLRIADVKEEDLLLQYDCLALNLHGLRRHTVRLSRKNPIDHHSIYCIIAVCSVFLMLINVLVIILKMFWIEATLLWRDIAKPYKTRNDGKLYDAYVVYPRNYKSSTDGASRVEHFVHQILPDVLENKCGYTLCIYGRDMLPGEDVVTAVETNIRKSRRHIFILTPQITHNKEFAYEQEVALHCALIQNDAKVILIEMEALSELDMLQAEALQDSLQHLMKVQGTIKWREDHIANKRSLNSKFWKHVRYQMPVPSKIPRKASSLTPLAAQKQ
Starred values were filed as active, the others as inactive; i = inactive; ! = not active in a repeat. The sample as a whole holds a higher share of hits than the screen did.

SMILES	ST2 inh
Nc1ccc(Br)cc1-c1nc2ccccc2[nH]c1=O	i
CCCN(CCC)CCNS(=O)(=O)c1cccc2cccnc12	i
CCOc1ccc(Nc2nnc(C)c(=O)[nH]2)cc1	i
O=[N+]([O-])c1cc(C=Nc2ccc(-c3nc4ncccc4o3)cc2)ccc1Cl	i
CCN(c1ccccc1)S(=O)(=O)c1cc(OC)ccc1OC	i
COc1ccc(NC(=O)C2CCN(S(=O)(=O)c3cccs3)CC2)cc1Cl	i
CC(=C/c1ccccc1)/C=C1/SC(=O)N(c2ccc(O)cc2)C1=O	45%*
O=C(Nc1cccc([N+](=O)[O-])c1)c1ccccc1Cl	i
CCOc1ccc(N=C2C(=O)N(CN3CCN(c4ccccc4)CC3)c3ccccc32)cc1	i
Cc1ccc(C2c3nc[nH]c3CCN2Cc2cc(C)ccc2O)cc1 (stereo not drawn)	i
Cc1ccc(C(O)=C2C(=O)C(=O)N(CCN(C)C)C2c2cccc([N+](=O)[O-])c2)cc1 (stereo not drawn)	i
COc1ccc(C(=O)Nc2ccccc2C(F)(F)F)cc1OC	i
Cc1ccc(-c2csc(/C(C#N)=C\c3ccc(C)o3)n2)cc1	51%*
Cn1c(=O)cc(SCC(=O)N2CCN(Cc3ccccc3)CC2)c2ccccc21	i
O=C(Nc1cccc(F)c1)c1oc2ccccc2c1NC(=O)C1CC1	i
Cc1ccc(-c2csc(/C(C#N)=C/c3cccnc3)n2)c(C)c1	34%*
Cc1cc(C)nc(NC(=O)c2ccccc2F)c1	30%*
Cc1ccc(-c2nc3sccn3c2Nc2ccccc2C)cc1	i
Cc1nc2scc(-c3ccc(C(C)C)cc3)c2c(=O)n1/N=C\N(C)C	i
CC1=C(C(=O)Nc2ccccc2)C(c2ccco2)C(C#N)=C(SCC(=O)c2ccc(C)cc2)N1 (stereo not drawn)	i
O=C(NC(Cc1c[nH]c2ccccc12)C(=O)O)c1ccccc1 (stereo not drawn)	i
CCN1CCCC1CNC(=O)c1cc(=O)[nH]c2ccc(S(=O)(=O)N3CCCCC3)cc12 (stereo not drawn)	i
COc1cccc(NC(=O)NC[C@H]2O[C@@H](CO)[C@@H](O)[C@H]2N2CCN(c3ccccn3)CC2)c1	36%*
CCOc1ccc(NC(=O)c2c(F)c(F)c(F)c(F)c2F)cc1	i
CCC(C)N=Cc1c(NCCO)nc2c(C)cccn2c1=O (stereo not drawn)	i
SMILES	ST2 inh
COc1ccc(C2C=C(Nc3ccccc3)C(=O)N2c2ccccc2)cc1 (stereo not drawn)	i
O=C1CSC(c2ccc(Br)cc2)N1c1cccc(F)c1 (stereo not drawn)	i
Cc1nc(S(=O)(=O)c2ccccc2)c(N(C)C)o1	i
COc1cc(/C=C2\SC(c3ccc(C)cc3)=NC2=O)ccc1O	62%*
COCCNC(=O)c1cc2cc3ccc(OC)cc3nc2o1	i
COc1ccc(-n2c(SCC(N)=O)nc3c([nH]c4ccccc43)c2=O)cc1	i
COc1cc([N+](=O)[O-])ccc1NC(=O)c1cc(Br)ccc1OC	i
N#CSC(C#N)Cc1ccccc1 (stereo not drawn)	33%*
O=C1Nc2ccc(Br)cc2C1=Nc1nn[nH]n1	i
N#Cc1c(N)n(-c2ccc(Cl)cc2)c2nc3ccccc3nc12	i
COCCCNC(=O)c1cc2c(=O)n3cccc(C)c3nc2n1C	i
Cn1c(-c2c(-c3ccccc3)ncn2CCF)nc2ccccc21	i
O=C(c1ccccc1)c1ccc(N2CCN(C(=O)c3cccc(F)c3)CC2)c(F)c1	i
Cc1[nH]nc2c1C(c1cc(Br)cs1)C(C#N)=C(N)O2 (stereo not drawn)	33%*
CC(C)Cn1nc(-c2ccccc2)c2ccccc2c1=O	i
CC(=O)c1cc(C(=O)N2CCOC(Cc3ccccc3Cl)C2)c(=O)[nH]c1C (stereo not drawn)	i
Cc1nnsc1CN(C)Cc1ccc(C(=O)Nc2nc(C)n(C)n2)cc1	i
Cc1csc(=Nc2ccccc2)n1-c1ccccc1	32%*
CC(CCO)Nc1nc2c(c(=O)n(C)c(=O)n2C)n1Cc1ccccc1F (stereo not drawn)	i
Cc1ccc(C)c(N2CCN(Cc3cc4c(cc3[N+](=O)[O-])OCO4)CC2)c1	32%*
Cc1ccccc1C(=O)Nc1cccc([N+](=O)[O-])c1	i
CCN(CCc1ccccc1)CCN(C)C	i
CC(C)NC(=O)CSc1nc(-c2cccc(Cl)c2)nc2cc(=O)[nH]n12	96%*
COc1ccc(O)c(C=Nc2c(C)n(C)n(-c3ccccc3)c2=O)c1	i
O=C(NC1CCCCCC1)c1cc2cc3ccc(Cl)cc3nc2o1	36%*!
SMILES	ST2 inh
O=C(O)CN1C(=O)C2CCCN2c2ccc(C(=O)N3CCOCC3)cc21 (stereo not drawn)	i
COc1cccc(C(=O)NCC2Cc3cc(C)cc(-c4cc(C(C)=O)ccc4F)c3O2)c1OC (stereo not drawn)	i
COc1ccc(/C=C/C#N)cc1	i
Cn1c(=O)cc(SCC(=O)NC2CCCCCC2)c2ccc(Cl)cc21	i
Cc1ccc(C(=O)Nc2ccc(N3CCOCC3)c(Cl)c2)c(Cl)c1	i
CC1=NN(c2ccccc2)C(=O)/C1=C\c1ccccc1OCc1ccccc1	40%*
CCc1ccc(-c2nccn2CCn2ccnc2)o1	i
O=S(=O)(c1cc(Cl)ccc1Cl)N1CCCc2ccccc21	i
COc1ccccc1-n1nc(C(C)C)nc1-c1cccc(-n2cnnc2)n1	i
Clc1cccc(CN2CCOCC2)c1Cl	i
C=CCNC(=O)N[C@H]1CO[C@H]2[C@@H]1OC[C@H]2OC(=O)Nc1ccccc1	i
Cc1ccc(S(=O)(=O)N2CCN(c3nc(C)cc(N4CCCC4)n3)CC2)cc1	i
O=c1[nH]c2ccc(N=Cc3cc(O)ccc3Br)cc2[nH]1	i
O=C(O)c1ccc(N=Cc2cc(Br)ccc2O)cc1	i
Cc1cccn2c(=O)c(C=NCc3ccco3)c(Nc3ccc(Cl)cc3)nc12	34%*
O=C(Nc1ccc(F)cc1)N1C[C@@H]2C[C@H](C1)c1ccc(NS(=O)(=O)c3cccs3)c(=O)n1C2	i
COc1cc(NS(=O)(=O)c2ccc(NC(=O)c3ccc(C(C)=O)cc3)cc2)ncn1	i
CC(Oc1ccccc1)C(=O)N1CCN(c2ccc([N+](=O)[O-])cc2)CC1 (stereo not drawn)	48%*
CCCn1cc(SCC(=O)Nc2nc3ccccc3s2)c2ccccc21	i
CCOC(=O)N1CCC(NC2CCN(c3ccc(NC(=O)Cc4cccc(Cl)c4)cc3)CC2)CC1	i
CC(=O)Nc1ccc(-c2nccn2CCSc2ncn[nH]2)cc1	i
CN(Cc1nc2ccc(Cl)cc2[nH]1)C(=O)c1cn(CC2CCCCC2)nn1	i
CCCCN(CC)C(=O)Cn1cnc2c1c(=O)n(C)c(=O)n2C	i
CCC(C)NC(=O)c1sc2ncnc(N3CCN(c4ccc(OC)cc4)CC3)c2c1C (stereo not drawn)	i
COc1ccc(CCNC(C)=O)cc1OC	i
CCCN=C(NS(=O)(=O)c1ccc(C)cc1)c1ccc(F)cc1	i
O=C1NC(=O)c2cc(N=Cc3ccc(Cl)cc3Cl)ccc21	70%*
COc1ccc(N(CC(=O)Nc2ccccc2Cl)S(C)(=O)=O)cc1Cl	i

High-throughput results deposited in PubChem BioAssay by Paczesny and Yang Labs, IUPUI and University of Michigan.
